# sPLA2-III inh – Blocks human group III sPLA2 activity; AID 743126; inhibition, % at 12.2 µM; 370,000 compounds, 0.56% hits; QFRET BODIPY PC-A2 liposome hydrolysis, fluorescence;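 active = inhibition above mean plus 3 SD of compounds lying within the high and low control bounds, cut at about 19% in these data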;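 note: 0% = median of test compound wells and 100% = no enzyme DMSO wells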
# UBC13 inh – human UBC13 polyubiquitination inhibition | P61088 | UBC13 polyubiquitin chain formation, TR-FRET | inhibition, % at 20 µM | 330,000 compounds, 0.47% hits | AID 485273; in the data active = inhibition above about 45%, passing the limit was not always enough; inconclusive = no clear call, values can overlap the other calls
# Target sequence (P61088 whole entry, looked up): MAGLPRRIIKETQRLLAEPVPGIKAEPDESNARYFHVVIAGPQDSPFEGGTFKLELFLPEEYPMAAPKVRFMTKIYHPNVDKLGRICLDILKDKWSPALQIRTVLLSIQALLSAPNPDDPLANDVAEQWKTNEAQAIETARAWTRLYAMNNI
# NR3A LBD binder – modulates the human NR3A ligand-binding domain; NR3A LBD differential scanning fluorimetry, Tm shift; 0% = protein alone, 100% = glycine-bound protein; 340,000 compounds, 2.5% hits; Tm shift relative to glycine control, % at 25 µM;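 active = melting temperature shift of at least 10% of the positive control shift, at one fixed dose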
# SUMO HTRF inh – blocks human SUMOylation mediated by UBC9 | HTRF SUMOylation assay, SAE1/SAE2 + UBC9, in vitro | inhibition, % at 35 µM | 290,000 compounds, 0.36% hits; in the data active = inhibition above about 50%, passing the limit was not always enough; inconclusive = no clear call, values can overlap the other calls
# Target sequence (P63279 whole entry, looked up): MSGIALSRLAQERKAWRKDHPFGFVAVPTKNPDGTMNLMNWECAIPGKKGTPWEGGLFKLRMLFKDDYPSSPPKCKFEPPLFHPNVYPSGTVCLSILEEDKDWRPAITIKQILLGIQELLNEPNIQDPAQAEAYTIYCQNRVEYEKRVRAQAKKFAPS
# sPLA2 confirm – human GIII-sPLA2 inhibition, confirmation. AID 743280. inhibition, % at 12.2 µM. recombinant hGIII-sPLA2, BODIPY PC-A2 QFRET fluorescence. shares compounds with sPLA2-III inh. 2,000 compounds, 34% hits;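 active = mean inhibition across triplicates above the hit cutoff set in the earlier primary screen, cut at about 19% in these data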;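 note: 0% = enzyme with DMSO and 100% = DMSO wells lacking enzyme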
# BODIPY interf – counter-screen for HGIII-sPLA2 inhibitors: 535nm fluorescence interference | 2,000 compounds, 8.5% hits | BODIPY FL product fluorescence interference, QFRET | inhibition, % at 12.2 µM | shares compounds with sPLA2-III inh;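 active = average inhibition above the solvent-only control mean plus 3 SD, cut at about 6% in these data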;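 note: 0% = DMSO with substrate plus product and 100% = DMSO with substrate alone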
# BODIPY interf DR – counter-screen for HGIII-sPLA2 inhibitors: 535nm fluorescence interference, dose response | 240 tested, under 10 active | IC50, µM | AID 743455 | shares compounds with sPLA2-III inh | BODIPY FL product fluorescence interference, cell-free;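 active = IC50 at or below 10 µM; inactive = IC50 above 10 µM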
# * hit, by the source's call; ? = inconclusive; . = not tested or not shown. The list is not random: actives were taken first. Their share in the collection is about 3.3%.
SMILES,sPLA2-III inh,UBC13 inh,NR3A LBD binder,SUMO HTRF inh,sPLA2 confirm,BODIPY interf,others
CC1Oc2ccccc2C=C1/C=N/NC(=O)c1ccccc1 (stereo not given),2,7,-15,-2,.,.,
O=C(CNS(=O)(=O)c1ccc(F)cc1)N1CCN(c2ccccn2)CC1,9,.,.,.,.,.,
CCCOc1ccc(C(=O)NNC(=S)NC(=O)c2ccccc2[N+](=O)[O-])cc1,21*,-30,-11,-59,31*,-4,
CC(C)c1ccc(NC(=O)Nc2nc(C(N)COCc3ccccc3)cs2)cc1 (stereo not given),22*,.,.,.,8,-3,
CS(=O)(=O)c1cccc(C(=O)Nc2cccc(-c3nc4ccccc4[nH]3)c2)c1,-15,-4,9,-4,.,.,
Oc1ccccc1/C=N/Nc1ncc(Br)cn1,29*,.,-6,20,16,32*,
COc1ccc(-c2noc(C3CCCN(C(=O)Nc4ccc5c(c4)OCO5)C3)n2)cc1 (stereo not given),-3,.,.,.,.,.,
COc1cccc(C(=O)Nc2ccc(C(=O)NCC3COc4ccccc4O3)cc2)c1 (stereo not given),3,.,.,.,.,.,
Cc1ccc(S(=O)(=O)CNC(=S)c2cccc(C)c2)cc1,10,7,1,6,.,.,
COc1ccc(CCN(Cc2cccs2)S(=O)(=O)c2ccccc2)cc1OC,-9,.,.,.,.,.,
CCOC(=O)C1=NOC(C(C)=O)(C(=O)N2CCOCC2)C1 (stereo not given),15,.,.,.,.,.,
Cc1ccc(O)c(NC(=S)NC(=O)C(C)C)c1,21*,3,0,20,11,-5,
Cc1cccc(C)c1NC(=S)NC1CCCCC1,24*,6,-2,0,21*,-5,
Cc1cc(-c2nnc(SCC(=O)Nc3cccc4ccccc34)n2N)n[nH]1,17,.,.,.,.,.,
CCOC(=O)c1c(NC(=O)c2cccs2)sc(C)c1CC,4,12,-9,0,.,.,
Cc1ccc(S(=O)(=O)NC(=O)Nc2ccc(F)c(F)c2)cc1,-1,-5,0,2,.,.,
O=C(/C=C/c1ccccc1)NC(=S)NNC(=O)c1cnccn1,25*,-8,-1,-96,34*,-1,BODIPY interf DR=>122
CCCCCC1CCC(c2n[nH]c(=S)n2C)CC1 (stereo not given),20*,-6,-1,5,26*,-1,
O=C(NCc1ccccc1)N1CCNCC1,22*,-2,-1,-1,1,-7,
O=C(CSc1ncnc2scc(-c3ccc(Cl)cc3)c12)Nc1ccccc1-c1ccccc1,5,.,.,.,.,.,
CC(=O)CC[C@@H]1CC[C@]2(CCCN(S(C)(=O)=O)C2)O1,22*,.,.,.,-2,-6,
CCOC(=O)/C(=N\Nc1cccc(Cl)c1)Sc1nnc(-c2ccc(OC)cc2)n1C,22*,0,13*,11,17,-5,
COCC(=O)N1CCN(C(=O)C(=O)c2cccc(C(F)(F)F)c2)CC1,23*,.,.,.,1,-2,
Cc1cc(OC(=O)c2cccc(C(F)(F)F)c2)c([N+](=O)[O-])c(=O)[nH]1,22*,3,1,0,-4,-4,
CCOc1ccc(-n2c(SCC(=O)Nc3cc4oc5ccccc5c4cc3OC)nnc2-c2cccc(Cl)c2)cc1,3,.,.,.,.,.,
SMILES,sPLA2-III inh,UBC13 inh,NR3A LBD binder,SUMO HTRF inh,sPLA2 confirm,BODIPY interf,others
Cn1cc(/C=C2\SC(=S)N(N3CCOCC3)C2=O)c2ccccc21,21*,-77,3,-7,6,0,
COc1cc2c(cc1NC(=O)C(C)N1CCN(S(=O)(=O)c3ccc(C)c(C)c3)CC1)oc1ccccc12 (stereo not given),2,-12,-7,17,.,.,
Cc1ccc(-c2nnc(SCC(=O)Nc3ccc4c(c3)OCCO4)n2-c2ccc(C)cc2)cc1,21*,.,.,.,-15,-23,
CCc1cccc2c(C(C)c3ccccc3O)c[nH]c12 (stereo not given),-42,.,.,.,.,.,
CC(C)CC(=O)NC(=S)NNC(=O)c1ccc(NC(=O)C2CCCCC2)cc1,21*,-19,-7,3,37*,-10,BODIPY interf DR=>122
CCOc1ccc(NC(=O)c2ccc3c(c2)S(=O)(=O)N=C2CCCCCN23)cc1,19*,.,.,.,0,-4,
Cc1nc2cc(Cl)c(Cl)cc2nc1C,4,-1,-3,-3,.,.,
CC(C)(C)c1ccc(C(=O)Nc2ccc([N+](=O)[O-])cn2)cc1,1,-7,-1,-16,.,.,
CCCN1CCS(=O)(=O)N(Cc2cn(CC(=O)OCC)nn2)C(C(=O)OC)C1 (stereo not given),4,.,.,.,.,.,
CN1CC=C(c2ccccc2)N(c2ccccc2)C1=O,4,.,.,.,.,.,
COC(=O)c1cc(C(=O)Nc2nc3ccccc3[nH]2)cc([N+](=O)[O-])c1,29*,-4,-9,-2,15,7.0*,
S=C(NC1CCCC1)NC1CC1,21*,-22,-1,18,3,-5,
COC(=O)[C@H](C(C)C)N(Cc1cn(Cc2ccccc2)nn1)S(=O)(=O)c1ccc(F)cc1Br,-3,.,.,.,.,.,
O=C1CN(c2nc(-c3ccccc3)c3cc(Cl)ccc3n2)c2ccccc2N1,21*,-2,-3,4,-8,-3,
COc1ccccc1C1Nc2cccc3cccc(c23)N1,21*,-10,-2,52,34*,12*,
O=C(/C=C/c1cccs1)NNC(=O)c1ccccc1,20*,-2,0,.,-1,-5,
COc1cc(C(=O)Nc2cccc(-c3nc4cc(C)ccc4o3)c2)cc(OC)c1OC,19*,21,-5,-1,-17,-24,
COc1cccc(-c2cc3nc(C)c(C)c(N4CCN(Cc5ccco5)CC4)n3n2)c1,-9,.,.,.,.,.,
COc1cc(-c2csc(N3CCC(C(N)=O)CC3)n2)cc(OC)c1OC,5,.,.,.,.,.,
Cc1nc(N2CCN(C(=O)C3CC3)CC2)c2c3c(sc2n1)CC(C)CC3 (stereo not given),5,.,.,.,.,.,
O=C(NNC(=S)Nc1cccc(C(F)(F)F)c1)c1cccc(Cl)c1,24*,-18,25*,-73,33*,6.5*,
O=C(CSc1nc2ccccc2s1)NNC(=S)Nc1ccc(Cl)cc1,26*,-15,32*,-133,7,3,
FC(F)Sc1nc2ccccc2[nH]1,25*,4,-1,23,15,-3,
Cc1n[nH]c(C)c1S(=O)(=O)NCCc1c[nH]c2ccccc12,-33,.,.,.,.,.,
O=C(CSc1nc2ccccc2n1Cc1ccccc1)NN=C/C=C/c1ccccc1,-9,.,.,.,.,.,
CCN1C(N(C)CCc2cccs2)=N[C@@H](c2ccccc2)C(C(=O)OC)=C1C,3,14,4,8,.,.,
CCN(CC)C(=O)CC[C@@H]1CC[C@]2(CCCN(Cc3ccc(Br)cc3)C2)O1,1,.,.,.,.,.,
CCC(C)(C)n1nnnc1C(c1cc2cc(C)ccc2[nH]c1=O)N1CCCC1 (stereo not given),0,13,-2,15,.,.,
